HCMV antiviral: qHTS Assay for inhibitors of the human cytomegalovirus (HCMV); 4.5% of 410,000 active; activity change, negative = inhibition, % at 57.5 µM; HFF cells, HCMV-luciferase reporter, 72 h; active compounds read low; in the data active = activity change below about -60%; inconclusive = no clear call, values can overlap the other calls; inactive = above about -39%
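Human foreskin fibroblasts infected with luciferase-reporter HCMV at MOI 1 PFU/cell, compounds at two doses. Luciferase measured 72 h post infection; normalized to buffer-only basal and Salinomycin (10uM) controls.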
HCV inh: qHTS Assay for Inhibitors of Hepatitis C Virus (HCV) | Huh7.5.1 HCVcc-Cre infection, luciferase reporter, 44 h | Potency, µM (top dose mostly 41.8 µM), for the others: at the highest dose activity change, negative = inhibition, most hits filed as inhibitors | 3.4% of 340,000 active | AID 651820, 2012; note: potency is the fitted concentration of half-maximal effect
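Cells (1,000/well) were plated 4 h before compound, then infected with HCVcc-Cre virus (~0.5 moi). After 44 h further culture, infection was read as luciferase luminescence following a 15 min substrate incubation at room temperature.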
Pf growth 96h: Primary qHTS for delayed death inhibitors of the malarial parasite plastid, 96 hour incubation. P. falciparum luciferase reporter growth, 96 h. Potency, µM (highest dose often 28.7 µM), without a hit: top-dose activity change, negative = inhibition, actives largely listed as inhibitors. 6.9% of 320,000 active; note: potency is the fitted concentration of half-maximal effect
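Parasite growth measured via integrated firefly luciferase reporter in P. falciparum. Infected erythrocytes at 2% hematocrit, 0.05% parasitemia final were treated 96 hours at 37 C under 5% CO2, and luminescence was read.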
Marburg entry inh: qHTS for inhibitors of binding or entry into cells for Marburg Virus; 1.8% of 300,000 active; AID 540276, 2011; Potency, µM (top dose mostly 37.8 µM), without a hit: at the highest dose activity change, negative = inhibition, actives largely listed as inhibitors; Marburg virus pseudotyped entry inhibition, cell reporter; calls by dose curve; tested in HEK293 cells; note: potency is the fitted concentration of half-maximal effect
Pf growth 48h: Primary qHTS for delayed death inhibitors of the malarial parasite plastid, 48 hour incubation | P. falciparum luciferase growth in erythrocytes, 48 h | Potency, µM (highest dose often 28.7 µM), for the others: at the highest dose activity change, negative = inhibition, usual class: inhibitors | 5.9% of 310,000 active | AID 504832, 2011; note: potency is the fitted concentration of half-maximal effect
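Compounds are pin-transferred into medium, infected erythrocytes (2% hematocrit, 0.1% parasitemia final) are added, and plates sit one parasite generation at 37 C in 5% CO2. Detection reagent is then added and luminescence measured.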
Lassa entry inh: qHTS for Inhibitors of binding or entry into cells for Lassa Virus; Lassa virus pseudotype entry inhibition, cell reporter; Potency, µM (doses to about 37.9 µM), without a hit: at the highest dose activity change, negative = inhibition, most hits filed as inhibitors; 1.2% of 300,000 active; AID 540256, 2011; calls by dose curve; tested in HEK293 cells; note: potency is the fitted concentration of half-maximal effect; nearly all actives have a fitted effect of over 50% in size
Starred values were filed as active, the others as inactive; ? = inconclusive; nt = no result shown; [ ] = another dose, or the depositor's remark. Hits are enriched below; roughly 14% of the tested compounds scored in any of these assays. Unless noted, calls come from the whole dose curve; as a rule, active = well fitted inhibition curve with a large enough effect; inconclusive = small, poorly fitted or top-dose-only effect, or another doubt; inactive = no such curve, though single readings can be large or run the other way. % is set by controls: 0 for no effect and ±100 for the full control effect.

SMILES	HCMV antiviral	HCV inh	Pf growth 96h	Marburg entry inh	Pf growth 48h	Lassa entry inh
Cc1sc2ncnc(Nc3ccc(O)cc3)c2c1C	-32	?	?	-26%	-22%	-17%
CS(=O)(=O)N(CC(=O)Nc1ccccc1C(=O)NCc1ccco1)c1ccccc1F	-36	1%	-21%	1%[46.1 µM]	-28%	14%
COc1ccc(NC(=O)CCc2nnc3n(CC(C)C)c(=O)c4ccccc4n23)cc1	?	nt	nt	8%[46.1 µM]	nt	nt
CCOC(=O)c1ccc(N2C(=O)c3n[nH]c(-c4ccco4)c3C2c2ccc([N+](=O)[O-])cc2)cc1 (stereo not drawn)	-12	14µM*	20%	?	?	23µM*
Cn1nc(C(C)(C)C)cc1C(=O)NNC(=O)c1ccccc1Cl	-37	?	3%	-26%	40%	1%
CCOc1ccc(C2C=C(c3ccc(C)cc3)Nc3nnnn32)cc1 (stereo not drawn)	-3	-12%	13µM*	-12%	8.3µM*	-3%
C=CCn1c(N)c(C(=O)Nc2ccccc2OC)sc1=S	46	?	nt	15%	22%	-4%
Cc1cc([N+](=O)[O-])cc(C)c1OCC(=O)N/N=C/c1ccc(OC(=O)c2ccccc2Br)cc1	-12	?	10µM*	6%	3%	?
Nc1c(S(=O)(=O)c2cccs2)c2nc3ccccc3nc2n1/N=C/c1cccc(O)c1	-103*	7.9µM*	nt	?	?	?
CN(Cc1ccccn1)C(=O)c1cc(COc2ccc(F)c(F)c2)on1	-93*	nt	nt	nt	nt	nt
Cc1cc([N+](=O)[O-])ccc1-c1ccc(/C=N/NC(=O)c2ccc(Br)o2)o1	-89*	?	?	nt	?	nt
O=C(c1ccc(S(=O)(=O)N2CCCC2)cc1)N1CCCCCC1	?	8%	-3%	nt	?	nt
O=C1Nc2ccc(-c3cccnc3)cc2C1=Cc1cc(Br)c(O)c(Br)c1	nt	nt	nt	nt	nt	13µM*
Cc1cccc(CN2C(=O)CC(c3ccc(Cl)cc3)c3c(C)nn(-c4nc(C)cc(C)n4)c32)c1 (stereo not drawn)	-20	nt	nt	?	nt	-15%[46.1 µM]
Cc1ccccc1C(=O)O/N=C/c1c(N2CCOCC2)n(C)c2ccccc12	-99*	1µM*	2.3µM*	?	2.6µM*	-16%
CCCn1c(SCC(=O)N(C)C2CCCCC2)n[nH]c1=O	0	nt	nt	nt	nt	nt
Cc1cc(NC(=O)C2C3C(=O)N(c4cccnc4)C(C(=O)NC(C)(C)C)C34C=CC2(C)O4)no1 (stereo not drawn)	9	30%	13µM*	9%[46.1 µM]	-11%	-21%
Cc1ccc(C)c(NC(=O)COC(=O)c2ccc(S(=O)(=O)N3CCCC3)cc2)c1	11	nt	nt	nt	nt	nt
CC(=O)c1ccc(NC(=O)CN2C(=O)CCc3cc(S(=O)(=O)N4CCC(C)CC4)ccc32)cc1	27	nt	nt	nt	nt	-10%[46.1 µM]
NS(=O)(=O)c1ccc(CNc2ncnc3sccc23)cc1	4	-5%	12%	2%[46.1 µM]	-14%	-1%
O=C(/C=C/c1ccco1)NC(=S)Nc1cc(C(F)(F)F)ccc1N1CCOCC1	-2	30%	?	?	0%	-21%
CCC(=O)Oc1ccc(C2N(C(=O)CC)CCN2S(=O)(=O)c2ccc(C)cc2)cc1OC (stereo not drawn)	21	18%	?	7%	?	7%
CCC1=C(OC(=O)N(CC)CC)N2C(=O)OC(=NCC3CC3)[C@]2(Cc2ccccc2)[C@H]2C1=CC[C@H]1C(=O)N(CC(=O)OC)C(=O)[C@H]12	10	2%	7.4µM*	nt	5.9µM*	nt
COc1cccc(-c2n[nH]c(=S)n2Cc2ccco2)c1	14	2%	54%	nt	3%	nt
O=C(Nc1ccccc1C(=O)NCc1ccccc1)c1ccco1	5	?	13µM*	-27%	-23%	-1%
COc1ccccc1C(=O)Nc1cccc(OCc2cc(=O)n3ccccc3n2)c1	-36	nt	nt	nt	nt	-9%[46.1 µM]
O=C(Cc1ccc(NC(=O)C2CCN(C(=O)C3CC3)CC2)cc1)Nc1ccc(C(=O)N2CCOCC2)cc1	11	45%[8.37 µM]	nt	nt	nt	nt
CCOc1cc(-c2sc(Nc3ccc(CC)cc3)n[n+]2-c2ccccc2)ccc1OC	-25	-21%	?	nt	10µM*	nt
